This assay has as its target Genome polyprotein (Dengue virus type 2 (strain 16681-PDK53)) (UniProt P29991). The experiment in a line: Dengue-2 NS5 methyltransferase inhibitors, primary screen, biochemical, confirmation dose response (AID 588689). To be noted: Dengue-2 NS5 methyltransferase capping enzyme assay, at 25 µM, stronger effect = higher value.
[1] abbreviates: measured here: pilot screen replicate inhibition.

The structures appear in SMILES notation. The campaign covered roughly 340,000 compounds. About 1,000 (0.29%) were called active. Rule as the data show it: inconclusive = inhibition above about 29% without an active follow-up result; inactive = below that. The list is a sample of the results. Entries with a potency or affinity are not part of this list.

Genome polyprotein (Dengue virus type 2 (strain 16681-PDK53)), sequence (P29991 whole entry, looked up): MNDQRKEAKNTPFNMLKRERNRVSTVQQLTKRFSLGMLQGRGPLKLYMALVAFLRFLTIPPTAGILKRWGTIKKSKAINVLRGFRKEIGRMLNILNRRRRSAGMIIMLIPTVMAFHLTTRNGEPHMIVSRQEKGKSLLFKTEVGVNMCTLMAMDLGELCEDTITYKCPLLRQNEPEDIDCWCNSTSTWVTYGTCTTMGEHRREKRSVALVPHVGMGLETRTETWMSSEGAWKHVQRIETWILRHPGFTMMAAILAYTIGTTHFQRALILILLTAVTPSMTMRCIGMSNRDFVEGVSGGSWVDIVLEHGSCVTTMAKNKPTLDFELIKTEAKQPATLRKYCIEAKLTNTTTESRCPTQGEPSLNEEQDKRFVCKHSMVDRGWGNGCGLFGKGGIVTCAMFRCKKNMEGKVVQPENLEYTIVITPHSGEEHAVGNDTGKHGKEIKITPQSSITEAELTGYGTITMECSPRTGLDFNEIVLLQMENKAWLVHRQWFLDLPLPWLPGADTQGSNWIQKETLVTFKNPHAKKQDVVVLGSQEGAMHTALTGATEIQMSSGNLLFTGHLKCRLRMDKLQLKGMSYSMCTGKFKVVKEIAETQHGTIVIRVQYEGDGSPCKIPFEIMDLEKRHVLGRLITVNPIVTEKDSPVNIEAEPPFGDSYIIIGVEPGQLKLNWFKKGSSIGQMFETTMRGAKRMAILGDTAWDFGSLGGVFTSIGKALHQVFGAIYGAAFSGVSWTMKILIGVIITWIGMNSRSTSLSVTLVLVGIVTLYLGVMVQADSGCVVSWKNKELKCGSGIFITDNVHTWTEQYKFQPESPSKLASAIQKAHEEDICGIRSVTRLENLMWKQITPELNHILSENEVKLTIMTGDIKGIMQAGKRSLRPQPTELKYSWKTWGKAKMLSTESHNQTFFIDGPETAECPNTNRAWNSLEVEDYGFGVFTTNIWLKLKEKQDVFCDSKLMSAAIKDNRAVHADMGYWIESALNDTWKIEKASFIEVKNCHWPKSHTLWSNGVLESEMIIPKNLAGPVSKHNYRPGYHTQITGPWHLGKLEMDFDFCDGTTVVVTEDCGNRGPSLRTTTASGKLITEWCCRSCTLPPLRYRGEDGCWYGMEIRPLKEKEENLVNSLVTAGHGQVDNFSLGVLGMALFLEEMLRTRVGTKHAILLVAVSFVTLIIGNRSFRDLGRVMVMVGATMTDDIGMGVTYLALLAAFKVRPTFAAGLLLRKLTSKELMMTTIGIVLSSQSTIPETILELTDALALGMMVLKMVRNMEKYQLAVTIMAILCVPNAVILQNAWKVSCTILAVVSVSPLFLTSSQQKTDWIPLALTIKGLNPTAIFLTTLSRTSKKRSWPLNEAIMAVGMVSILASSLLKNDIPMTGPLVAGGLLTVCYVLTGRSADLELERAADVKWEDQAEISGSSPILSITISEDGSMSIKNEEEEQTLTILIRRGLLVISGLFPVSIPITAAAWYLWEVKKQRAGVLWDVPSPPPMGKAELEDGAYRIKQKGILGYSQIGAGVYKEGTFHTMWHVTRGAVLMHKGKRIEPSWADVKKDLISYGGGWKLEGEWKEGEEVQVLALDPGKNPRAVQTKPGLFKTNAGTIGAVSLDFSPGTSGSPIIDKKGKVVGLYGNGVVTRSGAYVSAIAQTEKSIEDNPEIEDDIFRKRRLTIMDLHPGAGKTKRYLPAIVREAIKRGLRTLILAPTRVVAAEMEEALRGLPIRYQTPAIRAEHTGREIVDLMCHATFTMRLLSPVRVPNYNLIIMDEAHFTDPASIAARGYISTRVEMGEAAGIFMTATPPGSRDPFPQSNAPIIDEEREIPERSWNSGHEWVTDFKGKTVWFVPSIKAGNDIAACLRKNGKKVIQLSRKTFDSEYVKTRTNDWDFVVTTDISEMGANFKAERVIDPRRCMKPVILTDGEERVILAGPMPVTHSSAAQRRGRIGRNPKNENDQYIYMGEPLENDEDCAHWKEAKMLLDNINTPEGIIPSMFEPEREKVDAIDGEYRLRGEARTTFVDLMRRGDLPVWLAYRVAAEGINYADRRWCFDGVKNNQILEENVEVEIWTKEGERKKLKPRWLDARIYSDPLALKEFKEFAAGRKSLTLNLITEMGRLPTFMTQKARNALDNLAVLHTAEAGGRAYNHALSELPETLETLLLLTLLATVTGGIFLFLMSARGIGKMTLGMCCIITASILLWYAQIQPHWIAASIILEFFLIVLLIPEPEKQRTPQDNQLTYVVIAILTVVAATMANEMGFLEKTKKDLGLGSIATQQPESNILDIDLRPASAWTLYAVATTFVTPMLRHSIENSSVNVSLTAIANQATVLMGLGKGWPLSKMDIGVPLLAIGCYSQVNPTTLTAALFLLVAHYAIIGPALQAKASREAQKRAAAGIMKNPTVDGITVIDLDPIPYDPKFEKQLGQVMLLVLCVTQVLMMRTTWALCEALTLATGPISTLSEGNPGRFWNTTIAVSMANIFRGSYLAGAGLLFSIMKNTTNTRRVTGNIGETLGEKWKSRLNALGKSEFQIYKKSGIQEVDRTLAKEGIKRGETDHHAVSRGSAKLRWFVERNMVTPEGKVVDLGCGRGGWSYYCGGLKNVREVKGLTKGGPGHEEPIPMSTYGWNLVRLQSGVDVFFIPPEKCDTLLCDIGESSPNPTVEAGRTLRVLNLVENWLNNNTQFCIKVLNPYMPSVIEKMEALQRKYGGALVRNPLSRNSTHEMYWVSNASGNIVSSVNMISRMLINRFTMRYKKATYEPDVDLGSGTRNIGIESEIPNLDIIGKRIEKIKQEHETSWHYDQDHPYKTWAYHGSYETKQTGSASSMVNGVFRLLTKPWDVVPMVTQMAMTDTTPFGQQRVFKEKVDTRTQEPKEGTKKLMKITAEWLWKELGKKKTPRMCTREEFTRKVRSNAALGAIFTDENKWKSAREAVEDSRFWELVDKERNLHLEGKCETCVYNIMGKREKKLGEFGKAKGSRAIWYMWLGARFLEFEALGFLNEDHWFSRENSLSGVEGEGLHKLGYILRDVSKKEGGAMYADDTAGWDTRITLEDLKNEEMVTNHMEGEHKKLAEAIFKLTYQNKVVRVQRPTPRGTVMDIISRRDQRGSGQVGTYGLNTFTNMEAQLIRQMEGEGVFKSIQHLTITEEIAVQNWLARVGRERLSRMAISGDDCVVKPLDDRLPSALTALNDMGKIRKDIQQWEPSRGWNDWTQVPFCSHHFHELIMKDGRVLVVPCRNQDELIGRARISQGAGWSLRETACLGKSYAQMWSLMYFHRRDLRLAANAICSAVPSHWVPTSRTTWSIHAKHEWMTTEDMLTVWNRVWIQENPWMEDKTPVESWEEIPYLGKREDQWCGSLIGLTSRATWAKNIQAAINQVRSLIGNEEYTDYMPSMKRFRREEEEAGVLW

For the compound `CC1(C)CC(=O)C2=C(C1)c1c(ccc3ccccc13)NC2c1ccco1` (stereo not drawn), the inhibition is -4.19% (inactive).
On the same count and under the same terms, under `CC1(C)CC(=O)C2=C(C1)c1c(ccc3ccccc13)NC2c1ccc(C(=O)O)cc1` (stereo not drawn) stands 2.04% (inactive); under `COc1ccc(S(=O)(=O)N2CCN(c3ccccc3OC)CC2)cc1C(=O)N1CCCCC1`, -9.14% (inactive).
The same measure, in the same setting: the figure for `O=C(COc1ccc(Br)cc1)NNC(=S)NC(=O)c1ccccc1[N+](=O)[O-]` is 10.8% (inactive); for `Cc1ccccc1OCC(=O)NNC(=S)NC(=O)c1ccccc1[N+](=O)[O-]` it is -8.89% (inactive); for `Cc1ccsc1CN(C)Cc1nc(C2CC2)no1` it is 1.78% (inactive).
On the same count and under the same terms, the figure for `CCOc1ccc(C=NNc2ccc(S(=O)(=O)Nc3ccccc3C(=O)O)cc2[N+](=O)[O-])cc1OC` is 7.77% (inactive); for `CCOc1cccc(C=NNc2ccc(S(=O)(=O)Nc3ccccc3C(=O)O)cc2[N+](=O)[O-])c1O` it is 9.55% (inactive); for `COc1ccccc1NS(=O)(=O)c1ccc(N/N=C/c2c(C)nn(-c3ccccc3)c2N2CCCC2)c([N+](=O)[O-])c1` it is 0.96% (inactive).
In the case of `CSc1ccc(C=NNc2ccc(S(=O)(=O)Nc3ccccc3C(=O)O)cc2[N+](=O)[O-])cc1`, the inhibition was 18.3% (inactive).
On to `CCN(Cc1ccccc1)C(=O)c1ccc(C(=O)N(CC)Cc2ccccc2)cc1`, for which the inhibition was -1.55% (inactive).
Same read-out and setting: the figure for `CCc1nc(SCc2ccccc2)n[nH]1` is 8.1% (inactive).
Regarding `Cc1cc(C(F)(F)F)c(C#N)c(SCC(=O)NC(C)(C)C)n1`, the inhibition is -2.7% (inactive). Also, under setting [1], the inhibition was determined as 4.83%.
In the case of `COc1cccc(O)c1CN1CCC(n2nccc2NC(=O)c2ccc3c(c2)OCO3)CC1`, the inhibition was -3.24% (inactive).
As to `CCCCSc1n[nH]c(N)n1`, the inhibition is -2.73% (inactive).
As for `COc1cccc(NC(=O)Cc2nnc(SCC(=O)NC3=NCCS3)n2C)c1`, the inhibition is -1.78% (inactive).
Same read-out and setting: under `CCOc1cc(C(=O)N2CCN=C2SC)cc(OCC)c1OCC` stands -0.73% (inactive); under `CCCCCCN1C[C@H](n2cc(C3CC3)nn2)[C@@H](O)C[C@@H]1c1ccc(C)cc1`, 0% (inactive).
The same measure, in the same setting: under `COc1ccc(NC2=NCCC(=O)N2Cc2cccs2)cc1` stands 3.14% (inactive).
The same measure, in the same setting: under `OCC(CO)(CO)N=Cc1c(O)ccc2ccccc12` stands 24.8% (inactive); under `CN(C)/N=C/c1c(O)ccc2ccccc12`, 10.4% (inactive).
In the case of `COc1ccc(NC(=O)/C=C/c2ccccc2)c([N+](=O)[O-])c1`, the inhibition is -2.2% (inactive).
As for `CC(=O)N1c2ccccc2NC2=C(C(=O)CCC2)C1c1ccco1` (stereo not drawn), the inhibition is 9.11% (inactive).
The same measure, in the same setting: the figure for `O/N=C/c1cc(Br)ccc1OCc1ccc(F)cc1` is -7.14% (inactive); for `Cn1cccc1/C=C1\SC(=S)N(CC(=O)O)C1=O` it is -7.69% (inactive).
On the same count and under the same terms, under `O=C(O)CCN1C(=O)/C(=C\c2ccc(OCc3ccccc3)c(OCc3ccccc3)c2)SC1=S` stands 8.45% (inactive); under `CCn1c(C)cc(/C=C2/SC(=S)N(CC(=O)O)C2=O)c1C`, -89.8% (inactive); under `Cn1cccc1/C=C1/SC(=S)N(CC(=O)O)C1=O`, 3.63% (inactive).
On the same count and under the same terms, under `O=[N+]([O-])c1ccc(COc2ccc(Br)cc2CN2CCOCC2)cc1` stands -3.16% (inactive); under `O=C1CCc2cc(S(=O)(=O)Nc3ccccc3)cc3c2N1CCC3`, -5.11% (inactive); under `CCOc1cccc(N2CCN(CCNC(=O)Nc3ccc(C)cc3)CC2)c1C`, -3.11% (inactive).
Regarding `CC(C)N(C(=O)[C@H]1C[C@H](CC(=O)NCc2ccco2)C(=O)N2CCc3c([nH]c4cc(CCC(=O)N(C)C)ccc34)[C@]12C)C(C)C`, the inhibition was -2.31% (inactive). Besides, the inhibition under setting [1] came to 1.51%.
`Cc1ccc(-c2nnn(CC(=O)N(c3ccccc3F)C(C(=O)NC3CCCC3)c3ccncc3)n2)o1` (stereo not drawn): the inhibition was 5.7% (inactive).
Still for that read-out and setting: the figure for `COC(=O)c1cc(COC(=O)c2nc3nccc(C)n3n2)oc1C` is 0% (inactive).
Still for that read-out and setting: under `Clc1ccc(-c2csc(-c3ccno3)n2)cc1` stands -5.36% (inactive).
The same measure, in the same setting: the figure for `O=[N+]([O-])c1ccc(NCCCN2CCOCC2)c([N+](=O)[O-])c1` is -5.47% (inactive).
Consider `COc1ccc(CC(=O)Nc2ccc(S(=O)(=O)Nc3cc(OC)nc(OC)n3)cc2)cc1`, for which the inhibition was 23.3% (inactive).
Same read-out and setting: under `O=C(O)CCCC(=O)N1CCc2cc(S(=O)(=O)N3CCc4ccccc43)ccc21` stands -4.13% (inactive); under `O=C1CCCCC1(O)Cc1ccc2c(c1)OCO2` (stereo not drawn), -3.89% (inactive); under `O=c1cc(-c2ccccc2)oc2cccc(O)c12`, -5.07% (inactive).
Turning to `O=c1cc(-c2ccccc2)oc2cc(O)cc(O)c12`, the inhibition was -12.6% (inactive).
On the same count and under the same terms, the figure for `CC(=O)c1cc2c(cc1NC(=O)Cc1ccsc1)OCO2` is -0.37% (inactive); for `O=C(C1CC(c2cccc(Br)c2)=NO1)N1CCc2ccccc2C1` (stereo not drawn) it is -3.92% (inactive).
Regarding `Cc1cccc(OCCn2nc(C(=O)O)c3ccccc3c2=O)c1`, the inhibition is 2.68% (inactive).
Still for that read-out and setting: the figure for `O=C(Nc1cccc2ccccc12)c1cccc([N+](=O)[O-])c1` is -4.08% (inactive); for `O=C(O)c1cccc([N+](=O)[O-])c1C(=O)Nc1cccc2ccccc12` it is -2.72% (inactive).
The same measure, in the same setting: under `COc1cc(CN=Cc2c(O)n(Cc3ccccc3)c(=S)[nH]c2=O)cc(OC)c1` stands 10.8% (inactive).
Still for that read-out and setting: the figure for `COc1c(O)ccc(/C=N\NC(=O)c2ccc3c(c2)OCO3)c1[N+](=O)[O-]` is 12.7% (inactive); for `COc1c(O)ccc(/C=N/NC(=O)c2ccc3c(c2)OCCO3)c1[N+](=O)[O-]` it is 2.38% (inactive).
Consider `O=C(c1cc(-c2ccncc2)nc2ccc(Cl)cc12)N1CCN(C(=O)C2CCCO2)CC1` (stereo not drawn), for which the inhibition is -1.35% (inactive).
Same read-out and setting: the figure for `COC1=CC(=O)C=C(OC)C1=O` is -8.21% (inactive).
Same read-out and setting: the figure for `CC/C=C\C/C=C\C/C=C\CCCCCCCC(=O)O` is 2.2% (inactive); for `CN(CC(=O)Nc1ccccc1Cl)C(=O)CSc1nnc(-c2ccco2)o1` it is -1.47% (inactive); for `CN1CCN(NC(=O)c2cc(S(=O)(=O)N3CCOCC3)c(Cl)cc2Cl)CC1` it is 1.45% (inactive).
The same measure, in the same setting: the figure for `O=C(NC(C(=O)c1ccccc1)N1CCOCC1)c1cccs1` (stereo not drawn) is -6.21% (inactive).
On to `CCCCN1C(=O)N(CCc2ccc(F)cc2)S(=O)(=O)c2cc(C(F)(F)F)ccc21`, for which the inhibition is -0.33% (inactive). Moreover, the inhibition under setting [1] was determined as 1.51%.
As for `Cc1cccc2nc3ccccc3nc12`, the inhibition is -0.76% (inactive).
Same read-out and setting: under `COc1ccc2nc3ccccc3nc2c1N` stands 40.2% (inactive); under `NC(=O)c1ccc(=O)n(Cc2ccc(F)c(F)c2)c1`, -1.31% (inactive).
Regarding `Cc1cc(C(c2ccc(O)cc2)c2cc(C)c(O)cc2C)c(C)cc1O`, the inhibition was -0.79% (inactive).
On the same count and under the same terms, the figure for `Cc1ccc(N)cc1O` is -2.91% (inactive).
On the same count and under the same terms, under `Cc1ccc(CNC(=O)C(C(=O)NCc2ccc(C)o2)c2ncc(C(F)(F)F)cc2Cl)o1` stands -13.8% (inactive).
Still for that read-out and setting: the figure for `COc1ccc(Br)cc1C(=O)NC(=S)Nc1ccc(Cl)c(C(=O)O)c1` is 4.69% (inactive); for `COc1ccc(Br)cc1/C=C/C(=O)NC(=S)Nc1ccc(CN2CCOCC2)cc1` it is -10.4% (inactive).
`CC1(C)OC(=O)C(=NNc2ccccc2)C(=O)O1`: the inhibition was -0.73% (inactive).
As to `c1ccc(NN=C2c3ccccc3-c3ccccc32)cc1`, the inhibition was -1.94% (inactive).
Take `COc1ccc(N(C)C(=O)c2ccc3c(c2)nnn3C)cc1`: the inhibition is -4.51% (inactive).
Still for that read-out and setting: the figure for `O=C(CN1CCOCC1)Nc1ccccc1NC(=O)C1CCN(c2ncccn2)CC1` is -11.3% (inactive).
For `COC(=O)[C@@]1(Cc2ccccc2)[C@H]2C(=O)N(C)C(=O)[C@H]2[C@H]2CN=C(SCc3ccc(C)cc3)N21`, the inhibition was 1.99% (inactive). Besides, the inhibition under setting [1] was 0.61%.
In the case of `Cc1csc(/C(=N/OC(=O)c2ccco2)C(N)=O)n1`, the inhibition is -32.5% (inactive).
As for `N/C(=N\OC(=O)c1ccco1)c1ccc(Br)cc1`, the inhibition is -5.29% (inactive).
On to `O=C(CCCOc1cccc(Br)c1)NCCOc1ccccc1`, for which the inhibition was -4.07% (inactive).
Still for that read-out and setting: under `Cn1c(=O)c2sccc2n(CC(=O)NCCC2=CCCCC2)c1=O` stands -7.27% (inactive); under `CCN(CC)Cc1nc2c(c(=O)[nH]1)C1(CCCCC1)Cc1ccccc1-2`, -5.55% (inactive); under `COC(=O)c1ccc(N2NC(=O)/C(=C/c3cc(OC)c(O)c(OC)c3)C2=O)cc1`, -24.8% (inactive).
The same measure, in the same setting: under `O=Cc1ccc(-c2ccccc2C(=O)O)o1` stands -2.22% (inactive).
In the case of `COc1ccc(NC(=O)/C(C#N)=C/c2ccc(-c3ccc(Cl)c(C(=O)O)c3)o2)cc1`, the inhibition is 3.44% (inactive).
`COC(=O)c1ccc(N2NC(=O)/C(=C/c3ccc(OC)c(OC)c3)C2=O)cc1`: the inhibition was 34.3% (inactive).
For `O=C1NN(c2cccc(Br)c2)C(=O)/C1=C/c1ccc(-c2cc([N+](=O)[O-])ccc2O)o1`, the inhibition is 70.1% (inactive).
On the same count and under the same terms, under `Cc1nnc(NC(=O)c2ccc3c(c2)OCO3)s1` stands 8.19% (inactive); under `Cc1noc(C)c1CSCC(=O)Nc1nc2ccc(S(C)(=O)=O)cc2s1`, -2.95% (inactive).
On to `N#CCC(=O)N/N=C/c1ccc(OS(=O)(=O)c2ccccc2)cc1`, for which the inhibition was -3.76% (inactive). Also, under setting [1], the inhibition is -2.42%.
Regarding `COC(=O)Cn1c(CCS(=O)(=O)c2ccc(Cl)cc2)nc2ccccc21`, the inhibition is -5.46% (inactive).
The same measure, in the same setting: the figure for `Cc1ccc(-c2cnc3ccccc3n2)cc1C` is -6.51% (inactive); for `O=C(Nc1ccc2c(c1)OCO2)c1n[nH]c(=O)c2ccccc12` it is 11.1% (inactive); for `CSCCC(NC(=O)C1CC1)c1nc2ccccc2[nH]1` (stereo not drawn) it is -5.48% (inactive).
Regarding `C[C@H](NC(=O)c1nc[nH]c1C(=O)N1CCN(C(=O)OC(C)(C)C)CC1)C(=O)OCc1ccccc1`, the inhibition is -2.48% (inactive).
On the same count and under the same terms, under `O=C(Nc1ccc(C(F)(F)F)cc1)c1csc(-c2ccncc2)n1` stands -2.96% (inactive); under `CSc1nsc(SC)c1NC(=O)N1CCCC1`, -1.61% (inactive); under `O=C(O)c1cc(-c2ccc(/C=C3\NC(=O)N(c4ccc(Cl)cc4)C3=O)o2)ccc1Cl`, 13.8% (inactive).
In the case of `O=C(O)c1cc(-c2ccc(/C=C3\NC(=O)N(c4ccccc4)C3=O)o2)ccc1Cl`, the inhibition was 3.09% (inactive).
Still for that read-out and setting: the figure for `C#CCN1C(=O)S/C(=C\c2ccc(-c3ccc(Cl)c(C(=O)O)c3)o2)C1=O` is 2.31% (inactive).
Still for that read-out and setting: under `Cc1ccc(N2NC(=O)/C(=C/c3ccc(-c4ccc(Cl)c(C(=O)O)c4)o3)C2=O)cc1` stands 15.4% (inactive).

The values above are taken from PubChem BioAssay AID588689 (Southern Research Specialized Biocontainment Screening …, 2011).
